These results are taken from the supplement of paper PMC9135407.

The assay concerns primary human hepatic stellate cells (donor 1). The assay can be described thus: scaled lipid accumulation score (0 = DMSO-like, 1 = nortriptyline-like); higher = stronger HSC inactivation (lipid re-accumulation), active = hit call of the paper. The note with it: 48 h. As for the experimental part:
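Primary lipid accumulation screen in primary human hepatic stellate cell myofibroblasts (donor 1, passage 8) in 384-well plates. 100 nL of library compound was pin-transferred into 30 µL medium in duplicate, and cells were treated for 48 h. The 'Scaled' score combines distance from plate baseline, toxicity and reproducibility penalties, and is normalised to nortriptyline (positive) and DMSO (negative) controls on each plate. A hit is defined as scaled >0.85 or among the top 3 wells per plate.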

Setting [1] is: library stock concentration: 80 uM.
Where [2] appears, read: library stock concentration: 400 uM.
[3] abbreviates: library stock concentration: 2 mM.
The mark [4] stands for this setting: library stock concentration: 10 mM.
Setting [5] is: library stock concentration: 1 mM.
The mark [6] stands for this setting: library stock concentration: 3.33 mM.

Several values for one entry are separate records, joined by “and”; a condition that tells them apart may be missing. Equal entries are not always repeated. Structures can show the parent of a compound that is named as a salt. Hit rate of the full screen: of about 5,800 compounds, about 620 (11%) showed activity. Shown is part of a subset that was picked to be rich in actives. Unmarked numbers belong to inactive results.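 How the source made its calls: active = score above a cut-off or among the top three wells of a plate; in these data no inactive exceeds 0.85.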 Where only a bound is given, the exact number is not on record here.

With `COC(=O)/C=C/C(=O)N(O)CCCCNCc1ccc(COC(=O)Nc2cccc3ccccc23)cc1` [Methylstat], the “scaled lipid accumulation score” value runs as follows: under setting [1], at most 0; under setting [2], at most 0; under setting [3], at most 0; under setting [4], 0.26.

For the compound `CCCCC[C@H](O)/C=C/[C@H]1[C@H](O)CC(=O)[C@@H]1CCCCCCCCC(=O)O` [1a,1b-dihomo Prostaglandin E1], the “scaled lipid accumulation score” value under setting [5] is at most 0.

On to `CC1=C(/C=C/C(C)=C/C=C/C(C)=C/C=C/C=C(C)/C=C/C=C(C)/C=C/C2=C(C)C(=O)[C@@H](O)CC2(C)C)C(C)(C)C[C@H](O)C1=O` [Astaxanthin], for which, under setting [4], the “scaled lipid accumulation score” value was at most 0.

Consider `CC1=C(/C=C/C(C)=C/C=C/C(C)=C/C=C/C=C(C)/C=C/C=C(C)/C=C/C2=C(C)C(=O)CCC2(C)C)C(C)(C)CCC1=O` [Canthaxanthin], for which the “scaled lipid accumulation score” value (library stock concentration: 3.5 mM) is 1.25 (active).

For the compound `CC1=C(/C=C/C(C)=C/C=C/C(C)=C/C=C/C=C(C)/C=C/C=C(C)/C=C/C2=C(C)CCCC2(C)C)C(C)(C)CCC1` [Beta Carotene], the “scaled lipid accumulation score” value under setting [6] is at most 0 and the “scaled lipid accumulation score” value under setting [4] is at most 0.

For the compound `CC(=O)N1CCCC1C(=O)O` (stereo unspecified) [N-acetylproline], the “scaled lipid accumulation score” value under setting [4] was at most 0.

Regarding `C[C@]12C=CC(=O)C=C1CC[C@@H]1[C@@H]2[C@@H](O)C[C@@]2(C)[C@H]1CC[C@]2(O)C(=O)COC(=O)CCC(=O)O`, under setting [4], the “scaled lipid accumulation score” value was at most 0.

For `O=C(CCc1ccc(O)cc1)c1c(O)cc(O)cc1O[C@@H]1O[C@H](CO)[C@@H](O)[C@H](O)[C@H]1O` [Phlorizin], the “scaled lipid accumulation score” value reads like this: under setting [6], at most 0; under setting [4], at most 0.

Take `CCCCC/C=C\C=C1\C(=O)CC[C@@H]1C/C=C\CCCC(=O)O`: the “scaled lipid accumulation score” value under setting [5] is at most 0.

Turning to `CC(=O)OC[C@H]1O[C@@H]([S-])[C@H](OC(C)=O)[C@@H](OC(C)=O)[C@@H]1OC(C)=O.CCP(CC)CC.[Au+]` [Auranofin], under setting [4], the “scaled lipid accumulation score” value is 0.439.

Take `CC[P](CC)(CC)=[Au][S][C@@H]1O[C@H](COC(C)=O)[C@@H](OC(C)=O)[C@H](OC(C)=O)[C@H]1OC(C)=O` [Auranofin]: the “scaled lipid accumulation score” value (library stock concentration: 2.9 mM) was 0.86 (active).

For the compound `CC[C@@H](CO)Nc1nc(NCc2ccc(-c3ccccn3)cc2)c2ncn(C(C)C)c2n1` [CR8, (S)-Isomer], under setting [6], the “scaled lipid accumulation score” value was at most 0.

`CSc1nc(N)c2ncn([C@@H]3O[C@H](COP(=O)(O)OP(=O)(O)OP(=O)(O)O)[C@H](O)C3O)c2n1` (stereo partly specified) [2-Methylthioadenosine triphosphate tetrasodium]: the “scaled lipid accumulation score” value under setting [4] is at most 0.

In the case of `CS(=O)(=O)c1ccc(-n2nc(C(F)(F)F)cc2-c2ccc(F)cc2)cc1`, the “scaled lipid accumulation score” value under setting [4] was at most -0.055.

On to `Cc1cc(Nc2ncnc3ccc(-c4ccc(CNCCS(C)(=O)=O)o4)cc23)ccc1Oc1ccn2ncnc2c1` [HER2-Inhibitor-1] [listing 1 of 2 here], for which the “scaled lipid accumulation score” value under setting [6] was 0.203.

As to `C[C@@H]1COC(Nc2ccc3ncnc(Nc4ccc(OCc5nccs5)c(Cl)c4)c3c2)=N1` [Varlitinib], the “scaled lipid accumulation score” value runs as follows: under setting [6], 0.382; under setting [4], 0.594.

On to `CCC(=O)Nc1ccc2ncnc(Nc3cccc(Br)c3)c2c1`, for which the “scaled lipid accumulation score” value under setting [6] is at most 0.

As for `Cc1cc(Nc2ncnc3ccc(-c4ccc(CNCCS(C)(=O)=O)o4)cc23)ccc1Oc1ccn2ncnc2c1` [HER2-Inhibitor-1] [listing 2 of 2 here], the “scaled lipid accumulation score” value under setting [4] is 0.977 (active).

For the compound `CC(C)(O)CC(=O)NCCn1ccc2ncnc(Nc3ccc(Oc4cccc(C(F)(F)F)c4)c(Cl)c3)c21`, the “scaled lipid accumulation score” value is at most 0 under setting [6] and 0.302 under setting [4].

`CS(=O)(=O)CCNCc1ccc(-c2ccc3ncnc(Nc4ccc(OCc5cccc(F)c5)c(Cl)c4)c3c2)o1` [listing 1 of 2 here]: the “scaled lipid accumulation score” value is at most 0 under setting [1]; ≤ 0 and 0.144 under setting [2]; 0.42 under setting [3]; 0.429 under setting [4].

As for `CS(=O)(=O)CCNCc1nc(-c2ccc3ncnc(Nc4ccc(OCc5cccc(F)c5)c(Cl)c4)c3c2)cs1.Cl.Cl`, the “scaled lipid accumulation score” value under setting [4] is 1.38 (active).

Take `C=CC(=O)Nc1ccc2ncnc(Nc3ccc(OCc4cccc(F)c4)c(Cl)c3)c2c1`: the “scaled lipid accumulation score” value under setting [1] is at most -0.016; the “scaled lipid accumulation score” value under setting [2] is at most -0.016; the “scaled lipid accumulation score” value under setting [3] was at most -0.016; the “scaled lipid accumulation score” value under setting [6] is 0.132; the “scaled lipid accumulation score” value under setting [4] was 0.378 and 0.75.

With `Cc1ccc(CNc2ncnc3ccc(-c4ccc(CO)o4)cc23)o1`, the “scaled lipid accumulation score” value runs as follows: under setting [6], at most -0.009; under setting [4], at most 0.

Consider `CS(=O)(=O)CCNCc1ccc(-c2ccc3ncnc(Nc4ccc(OCc5cccc(F)c5)c(Cl)c4)c3c2)o1` [listing 2 of 2 here], for which, under setting [3], the “scaled lipid accumulation score” value was 1.7 (active).

On to `CC(C)CCCCCCC/C=C/C(=O)O` [trans-.DELTA.2-11-methyl-Dodecenoic Acid], for which the “scaled lipid accumulation score” value under setting [5] is at most 0.

For `CC(C)=CCC/C(C)=C/CC/C(C)=C/CSCC(=O)O` [S-Farnesyl Thioacetic Acid], under setting [5], the “scaled lipid accumulation score” value was 0.018.

For `CC(C)=CCC/C(C)=C/CC/C(C)=C/CSCC(=O)O` [Farnesylthioacetic acid], the “scaled lipid accumulation score” value under setting [5] is at most -0.021.

For the compound `CCCCCCCCCC(=O)NC(CN1CCOCC1)C(O)c1ccccc1` (stereo unspecified) [PDMP (hydrochloride)], under setting [5], the “scaled lipid accumulation score” value is at most 0.

For the compound `C1CCN2C[C@@H]3C[C@@H](CN4CCCC[C@@H]34)[C@H]2C1` [Sparteine sulfate], the “scaled lipid accumulation score” value is at most -0.001 (library stock concentration: 6 mM) and 0.072 under setting [4].

`C1CCN2C[C@@H]3C[C@@H](CN4CCCC[C@@H]34)[C@H]2C1` [Sparteine (-)]: the “scaled lipid accumulation score” value is at most 0.

On to `CCCCC[C@H](O)/C=C/[C@H]1[C@H](O)CC(=O)[C@@H]1C/C=C\CCCC(=O)O` [Dinoprostone], for which the “scaled lipid accumulation score” value (library stock concentration: 5.7 mM) was at most -0.006.

Turning to `CCCCC[C@H](O)/C=C/[C@H]1[C@H](O)CC(=O)[C@@H]1C/C=C\CCCC(=O)O` [Prostaglandin E2], the “scaled lipid accumulation score” value under setting [5] is at most 0 and the “scaled lipid accumulation score” value under setting [4] was at most -0.001.

On to `CCCCC[C@H](O)/C=C/[C@H]1[C@H](O)CC(=O)[C@@H]1C/C=C\CCCC(=O)O` [Prostaglandin  E2], for which the “scaled lipid accumulation score” value under setting [5] is at most -0.021.

`Cc1ccc2c(c1)C(=O)C1(O)CCN(c3ccccc3)C1=N2` (single isomer, unassigned; (-)) [(-)-Blebbistatin]: the “scaled lipid accumulation score” value is at most -0.001 under setting [1]; at most -0.001 under setting [2]; at most 0 under setting [5]; at most -0.001 under setting [3]; at most -0.009 under setting [6]; 0.264 under setting [4].

For `CCCCC/C=C\C/C=C\CC/C=C\CCCC(=O)OC` [Pinolenic Acid methyl ester], the “scaled lipid accumulation score” value under setting [5] was at most 0.

`CC(C)(C)c1cnc(CSc2cnc(NC(=O)C3CCNCC3)s2)o1`: the “scaled lipid accumulation score” value is, setting by setting: under setting [1], 0.373; under setting [2], 0.262 and 0.17; under setting [3], 0.414 and 0.498; under setting [6], 0.468; under setting [4], 0.32 and 0.42 and 0.56.

As to `CN([C@@H](Cc1ccc(OS(=O)(=O)c2cccc3cnccc23)cc1)C(=O)N1CCN(c2ccccc2)CC1)S(=O)(=O)c1cccc2cnccc12`, the “scaled lipid accumulation score” value under setting [1] was at most 0, the “scaled lipid accumulation score” value under setting [2] was at most 0, the “scaled lipid accumulation score” value under setting [3] is at most 0 and the “scaled lipid accumulation score” value under setting [4] is 0.021.

As to `COC(=O)C1=CO[C@@H](C)[C@H]2CN3CCc4c([nH]c5ccccc45)[C@@H]3C[C@H]12` [Ajmalicine hydrochloride], the “scaled lipid accumulation score” value is 0.17.

Regarding `CCCCc1nn(-c2ccccc2C(F)(F)F)c(=O)n1Cc1ccc(-c2ccccc2S(=O)(=O)NC(=O)c2sccc2C)cc1`, under setting [4], the “scaled lipid accumulation score” value was at most -0.001.

Take `c1ccc2c(-c3cnn4cc(-c5ccc(N6CCNCC6)cc5)cnc34)ccnc2c1`: the “scaled lipid accumulation score” value is 0.107 under setting [1], at most -0.009 under setting [2], 0.656 under setting [3] and 0.103 under setting [4].

With `CCCCCC(=O)CC[C@@H]1[C@@H](C/C=C\CCCC(=O)O)[C@@H](O)C[C@H]1O` [13,14-dihydro-15-keto Prostaglandin F2.alpha.], the “scaled lipid accumulation score” value under setting [5] was at most 0.

Consider `NC(=O)c1cccc(-c2cc(Nc3ccc(OC(F)(F)F)cc3)ncn2)c1`, for which the “scaled lipid accumulation score” value was at most 0 under setting [1]; at most 0 under setting [2]; 0.03 under setting [3]; at most 0 under setting [6]; ≤ 0 and 0.198 under setting [4].

Regarding `CCCCCCCCCCCCC(O)C(=O)O` (stereo unspecified) [2-Hydroxymyristic acid], the “scaled lipid accumulation score” value under setting [5] is 0.03.

As for `CCCCCCCCCCCCC(O)C(=O)O` (stereo unspecified) [2-Hydroxymyristic Acid], under setting [5], the “scaled lipid accumulation score” value is at most 0.

As for `COC1=C(OC)C(=O)c2ccccc2C1=O` [2,3-Dimethoxy-1,4-naphthoquinone], the “scaled lipid accumulation score” value under setting [4] is 0.634.

On to `CC1=CC(=O)c2ccccc2C1=O` [Menadione] [listing 1 of 2 here], for which the “scaled lipid accumulation score” value was 0.873 (active).

`CC1=CC(=O)c2ccccc2C1=O` [Menadione] [listing 2 of 2 here]: the “scaled lipid accumulation score” value under setting [6] is at most 0; the “scaled lipid accumulation score” value under setting [4] is 0.707 and ≤ 0; the “scaled lipid accumulation score” value (library stock concentration: 11.6 mM) was 0.594.

In the case of `O=C1NC(=O)/C(=C/c2ccc3nccnc3c2)S1`, the “scaled lipid accumulation score” value is, setting by setting: under setting [1], at most -0.016; under setting [2], at most -0.016; under setting [3], at most -0.016; under setting [4], at most -0.016.

Turning to `COc1cc(CNC(=O)CCCC/C=C/C(C)C)ccc1O` [(E)-Capsaicin], the “scaled lipid accumulation score” value under setting [4] was at most 0.

Regarding `COc1cc(CNC(=O)CCCC/C=C/C(C)C)ccc1O` [E-capsaicin], the “scaled lipid accumulation score” value under setting [4] is at most 0.

On to `COc1cc(CNC(=O)CCCC/C=C/C(C)C)ccc1O` [E-Capsaicin], for which the “scaled lipid accumulation score” value (library stock concentration: 16.4 mM) is 0.112.

Turning to `COc1cc(CNC(=O)CCCC/C=C/C(C)C)ccc1O` [Capsaicin], the “scaled lipid accumulation score” value was at most 0. Also, the “scaled lipid accumulation score” value under setting [5] is at most 0. In addition, the “scaled lipid accumulation score” value under setting [4] is at most 0.

With `COc1c(C)c2c(c(O)c1C/C=C(\C)CCC(=O)OCCN1CCOCC1)C(=O)OC2` [Mycophenolate Mofetil], the “scaled lipid accumulation score” value is at most 0 under setting [6] and at most 0 under setting [4].

As for `CC(C)c1cccc(C(C)C)c1N1C(=O)c2ccc(O)cc2C1=O`, the “scaled lipid accumulation score” value under setting [4] was 0.259.

As for `CN(C)CC(C)(C)CNc1nn2c(-c3ccccc3)nnc2cc1C1CCC1`, the “scaled lipid accumulation score” value runs as follows: under setting [2], at most -0.005; under setting [3], at most -0.005; under setting [4], 0.159.
